# According to PubChem BioAssay:
# Calls of active or inactive are those of the source.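 How the source made its calls, unless noted: active means fluorescence slope after compound addition differing from the mean of all screened samples at 99.7% confidence, in either direction; inactive means the rest.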
# How the values were obtained:
# [1] = inhibitors of TNFa-induced NFkB p65 translocation, primary screen, imaging, HUVEC, MLSMR starter and 10KST1 sets (AID 438;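 active means inhibition above 20% together with a positive visual image hit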;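 further: compound added about 3h40 before a 20 min TNFalpha stimulation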;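 on inhibition: signal is the nuclear over cytoplasmic p65 intensity ratio per well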); conditions: HUVEC TNFa-induced p65 nuclear translocation; cell count: measured here: nuclei count (cytotoxicity indicator), at 2.08 µM; inhibition: at 2 µM, stronger effect = higher value, 0% TNFa-plus-vehicle, 100% no-TNFa wells
# [2] = inhibitors of mutant huntingtin aggregation, primary screen, imaging, exon1htt(103Q)mCFP cells, high-content imaging (AID 483;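 active means visual image review flags a hit and inhibition of aggregation exceeds 20%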;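 further: compound exposure lasted 3 days before fixation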;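 on nuclei count: percent of the per-plate median nuclei count of sample wells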); conditions: exon1htt(103Q)mCFP cell line, aggregate imaging, at 2 µM; inhibition of aggregation: stronger effect = higher value; nuclei count: measured here: cell count, toxicity
# [3] = inhibitors of E-selectin induction by TNFa, primary screen, imaging, HUVEC, immunofluorescence, MLSMR starter and 10KST1 sets (AID 487;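 active means visually confirmed hit in the image check and inhibition above 20%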;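 on inhibition: signal is fraction of cell area covered by stained E-selectin grains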;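 on nuclei count: 100% = median nuclei count of all wells on the same plate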); conditions: HUVEC TNFalpha-induced E-selectin immunofluorescence imaging, at 2 µM; inhibition: stronger effect = higher value; nuclei count: measured here: cell number, toxicity
# [4] = molecular target: Voltage-gated potassium channel subunit beta-2 (Rattus norvegicus) (UniProt P62483); assay: KvBeta enzyme negative modulators, primary screen, biochemical, NADPH fluorescence (AID 622;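 active means fluorescence slope higher than the sample average by over 3 SD, cut at about -0.22 in these data, passing the limit was not always enough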;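 further: slope of raw intensity against log time taken from 70 to 1610 s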); conditions: recombinant KvBeta, 4-cyanobenzaldehyde reduction, at 10 µM, stronger effect = higher value
# Voltage-gated potassium channel subunit beta-2 (Rattus norvegicus), sequence (P62483 whole entry, looked up): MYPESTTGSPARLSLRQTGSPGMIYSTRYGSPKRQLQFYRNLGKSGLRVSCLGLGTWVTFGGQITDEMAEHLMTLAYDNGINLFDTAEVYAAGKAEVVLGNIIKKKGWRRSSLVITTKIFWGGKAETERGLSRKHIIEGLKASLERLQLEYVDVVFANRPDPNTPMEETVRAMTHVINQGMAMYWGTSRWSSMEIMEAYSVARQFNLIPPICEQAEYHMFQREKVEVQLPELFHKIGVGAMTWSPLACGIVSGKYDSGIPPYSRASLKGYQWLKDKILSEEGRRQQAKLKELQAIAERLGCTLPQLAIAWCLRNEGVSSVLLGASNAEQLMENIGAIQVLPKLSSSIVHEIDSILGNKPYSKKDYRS
# [5] = molecular target: Voltage-gated potassium channel subunit beta-2 (Rattus norvegicus) (UniProt P62483); assay: KvBeta positive modulators, primary screen, biochemical, NADPH fluorescence (AID 623;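 active means NADPH fluorescence slope more negative than the mean of all samples by about 3 SD, 99.7% confidence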;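 further: fluorescence intensity change per second fitted from 20 to 320 s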); conditions: Recombinant KvBeta, NADPH fluorescence decrease slope, 10 min; at 10 µM; stronger effect = lower value
# [6] = molecular target: Alpha-2C adrenergic receptor (Homo sapiens) (UniProt P18825); assay: modulators of alpha2C/GIRK thallium flux, primary screen, cell-based, HEK293 alpha2C/GIRK1/2 (AID 624); conditions: thallium flux BTC fluorescence, at 10 µM, actives lie on both sides;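 further: slope of fluorescence ratio to pre-addition baseline per second over 15 to 24 s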
# Alpha-2C adrenergic receptor (Homo sapiens), sequence (P18825 whole entry, looked up): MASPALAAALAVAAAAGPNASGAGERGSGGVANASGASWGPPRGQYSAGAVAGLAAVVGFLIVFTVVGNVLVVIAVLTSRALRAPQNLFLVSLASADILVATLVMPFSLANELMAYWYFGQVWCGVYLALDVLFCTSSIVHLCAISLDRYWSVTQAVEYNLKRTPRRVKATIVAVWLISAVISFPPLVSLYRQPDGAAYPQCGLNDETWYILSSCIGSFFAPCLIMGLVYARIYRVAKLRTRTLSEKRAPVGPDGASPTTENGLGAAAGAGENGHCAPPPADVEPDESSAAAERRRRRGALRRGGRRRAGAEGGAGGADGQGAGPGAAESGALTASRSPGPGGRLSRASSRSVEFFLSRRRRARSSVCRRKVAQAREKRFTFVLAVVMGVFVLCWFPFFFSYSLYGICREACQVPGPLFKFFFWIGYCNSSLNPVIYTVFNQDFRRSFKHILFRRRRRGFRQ
# [7] = inhibitors of Sendai virus-induced IRF3 signaling, primary screen, TLR/RLR signaling modifier project, cell-based, Sendai virus stimulus, luciferase, 10K MLSCN set (AID 602276;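 active means inhibition at or above 50% at 10 µM; inactive means inhibition below 50%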;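 further: firefly luciferase from ISG56 promoter only with Renilla not read in this screen; 0% = Sendai virus plus DMSO and 100% = medium plus DMSO without virus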); conditions: HEK293 RL24 IRF3 luciferase reporter, at 10 µM, stronger effect = higher value
# [8] = inhibitors of poly I:C-induced TLR3 signaling, primary screen, cell-based, poly I:C stimulus, luciferase, 10K MLSCN set (AID 602277;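 active means inhibition of the reporter signal at or above 50%; inactive means inhibition below 50%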); conditions: HEK293-TLR3 RL24 IRF3 luciferase reporter, at 10 µM, stronger effect = higher value
SMILES,cell count [1],inhibition [1],inhibition of aggregation [2],nuclei count [2],inhibition [3],nuclei count [3],fluorescence slope [4],NADPH fluorescence slope [5],slope [6],inhibition [7],inhibition [8]
O=C(CN1CCCN(S(=O)(=O)c2ccc(F)cc2)CC1)Nc1ccccc1Br,220,-1.3% (inactive),2% (inactive),108%,-17.3% (inactive),118%,-0.504 (inactive),2.2e-05 (inactive),0.00558 (inactive),3.65% (inactive),9.12% (inactive)
CCCCCc1c(C)nc(SCC(=O)O)[nH]c1=O,611,-5.4% (inactive),12.9% (inactive),97.3%,-31.8% (inactive),106%,-0.539 (inactive),3.4e-05 (inactive),0.00694 (inactive),-8.6% (inactive),-1.36% (inactive)
COCCn1c(C)cc(C(=O)COC(=O)c2n[nH]c3ccccc23)c1C,330,3.7% (inactive),2.3% (inactive),98.9%,-26.9% (inactive),114%,-0.5 (inactive),-4.3e-05 (inactive),0.00592 (inactive),71.8% (active),49.1% (inactive)
Cc1cc(Nc2ccc(N3CCC(C)CC3)cc2)n2ncnc2n1,426,-2.4% (inactive),6% (inactive),103%,-18.3% (inactive),115%,-0.602 (inactive),7e-05 (inactive),0.00396 (inactive),-6.44% (inactive),-3.16% (inactive)
CCN(CC)CCN1C(=O)c2oc3ccc(F)cc3c(=O)c2C1c1ccncc1 (stereo not drawn),598,-12.9% (inactive),-2.9% (inactive),102%,-5.7% (inactive),111%,-0.536 (inactive),-4.3e-05 (inactive),0.00733 (inactive),15.9% (inactive),44.8% (inactive)
CSc1nc2ccc(Nc3nc(N4CCOCC4)nc(N4CCOCC4)n3)cc2s1,391,4.9% (inactive),6.4% (inactive),106%,17.6% (inactive),110%,-0.354 (inactive),-2.2e-05 (inactive),0.00663 (inactive),-24.9% (inactive),-49.5% (inactive)
Cc1csc(NC(=O)c2cccs2)n1,464,1% (inactive),30.4% (inactive),83.3%,-47.5% (inactive),99.5%,-0.506 (inactive),-4.8e-05 (inactive),0.00677 (inactive),-38.4% (inactive),-103% (inactive)
O=C1CC(N2CCN(c3cccc(C(F)(F)F)c3)CC2)C(=O)N1c1ccccc1 (stereo not drawn),622,-1.5% (inactive),-3.8% (inactive),117%,64.7% (active),75.3%,-0.473 (inactive),-1.5e-05 (inactive),0.00274 (inactive),7.76% (inactive),27.1% (inactive)
COC(=O)c1ccc(C2CC(=O)Nc3cc(OC)c(OC)c(OC)c32)cc1 (stereo not drawn),416,3.3% (inactive),11.2% (inactive),90.4%,-82.3% (inactive),157%,-0.424 (inactive),-3.3e-05 (inactive),0.00514 (inactive),11.7% (inactive),25.2% (inactive)
Cc1ccc(NC(=O)C2CC=CCC2C(=O)N2CCCCC2)cc1 (stereo not drawn),636,-23.5% (inactive),-67% (inactive),66.9%,-9.5% (inactive),94.3%,-0.499 (inactive),-2.1e-05 (inactive),0.00665 (inactive),-0.377% (inactive),26.9% (inactive)
COCCN(C(=O)c1csnn1)C(C(=O)NC1CCCCC1)c1cccs1 (stereo not drawn),370,5% (inactive),-6.3% (inactive),107%,-52.1% (inactive),95.8%,-0.335 (inactive),5.1e-05 (inactive),0.00648 (inactive),10.7% (inactive),23.1% (inactive)
CC(=O)Nc1ccc(S(=O)(=O)N2CCN=C2C)cc1,246,7.6% (inactive),14.3% (inactive),86.3%,-31.5% (inactive),83.1%,-0.62 (inactive),-1.6e-05 (inactive),0.00377 (inactive),3.93% (inactive),19.7% (inactive)
COc1cc2c(cc1OC)CN(C(=O)COc1ccc(C)c(C)c1)CC2,653,-3% (inactive),-11.6% (inactive),106%,17.1% (inactive),106%,-0.456 (inactive),1.3e-05 (inactive),0.00534 (inactive),18.6% (inactive),20.9% (inactive)
COc1ccc(S(=O)(=O)N2CCN(CC(=O)Nc3ccc(C)c(F)c3)CC2)cc1,339,-8.1% (inactive),-0.4% (inactive),115%,-4.2% (inactive),80.5%,-0.518 (inactive),1.2e-05 (inactive),0.00517 (inactive),18.5% (inactive),23.8% (inactive)
O=S(=O)(c1ccc(-c2csc(-c3cccnc3)n2)cc1)N1CCCCC1,372,-1.7% (inactive),-2% (inactive),102%,-30.5% (inactive),116%,-0.604 (inactive),-9e-06 (inactive),0.0051 (inactive),-0.353% (inactive),-37.2% (inactive)
O=C(Cn1c(=O)n(CC2CCCO2)c(=O)c2ccccc21)c1ccccc1 (stereo not drawn),361,4.4% (inactive),1.4% (inactive),103%,4.5% (inactive),111%,-0.51 (inactive),-3.9e-05 (inactive),0.00589 (inactive),10.8% (inactive),16.3% (inactive)
O=C(O)C1CCCCC1C(=O)NCCc1ccccc1 (stereo not drawn),350,4.6% (inactive),14.3% (inactive),99.3%,-165% (inactive),103%,-0.535 (inactive),-5.8e-05 (inactive),0.00513 (inactive),-15.8% (inactive),-11.5% (inactive)
Cc1cc(=O)n2nc(N3CCC(C(=O)N4CCN(Cc5ccccc5)CC4)CC3)sc2n1,450,-1% (inactive),-0.2% (inactive),113%,-31.7% (inactive),103%,-0.329 (inactive),-5.5e-05 (inactive),0.00533 (inactive),7.85% (inactive),3.68% (inactive)
COc1ccc(Cc2nc(-c3ccc(NC(=O)c4cccnc4)cc3)no2)cc1,609,9.6% (inactive),23.4% (inactive),121%,-45.6% (inactive),96.3%,-0.6 (inactive),-5e-05 (inactive),0.0059 (inactive),-8.06% (inactive),-67.3% (inactive)
O=S(c1ccsc1)c1ccsc1,444,6.5% (inactive),1.4% (inactive),95.8%,13% (inactive),99.8%,-0.497 (inactive),-4.1e-05 (inactive),0.00527 (inactive),19.8% (inactive),26.3% (inactive)
Cc1cccc(CC2CC(=O)N(c3ccccc3)C2=O)c1 (stereo not drawn),203,-2.9% (inactive),-15.1% (inactive),84.5%,11.6% (inactive),102%,-0.554 (inactive),-2.2e-05 (inactive),0.00674 (inactive),-16.2% (inactive),-11.2% (inactive)
Nc1nc2n(n1)C(c1cccc(Br)c1)CC(c1ccccc1)N2 (stereo not drawn),645,13.8% (inactive),-26.4% (inactive),114%,-39.6% (inactive),111%,-0.59 (inactive),9.1e-06 (inactive),0.00794 (inactive),13.2% (inactive),37% (inactive)
O=C(CN1CCN(Cc2ccccc2)CC1)Nc1ccc(Cl)cn1,615,-12.7% (inactive),19.3% (inactive),81.8%,-26% (inactive),92%,-0.502 (inactive),-2.1e-05 (inactive),0.00402 (inactive),17.4% (inactive),29.5% (inactive)
CCOC(=O)C1CSC(CC(=O)Nc2ccc(Cl)cc2)C(=O)N1 (stereo not drawn),704,3.9% (inactive),7.4% (inactive),103%,-56.7% (inactive),132%,-0.325 (inactive),-4.9e-05 (inactive),0.00513 (inactive),-5.63% (inactive),1.5% (inactive)
CC1=C(C(=O)NC2CCCC(C)C2C)C2(CCCCC2)OC1=O (stereo not drawn),515,3.3% (inactive),18.1% (inactive),64.9%,-37.4% (inactive),114%,-0.598 (inactive),-6.8e-07 (inactive),0.00687 (inactive),-0.153% (inactive),17.7% (inactive)
CCCC(=O)Nc1nc2ccc(S(N)(=O)=O)cc2s1,718,-1.8% (inactive),-16.5% (inactive),102%,-9.7% (inactive),100%,-0.406 (inactive),5.8e-05 (inactive),0.00596 (inactive),-18.7% (inactive),-57.7% (inactive)
Cc1c(C(=O)OC2CCC(C)CC2)[nH]c2c1C(=O)CCC2 (stereo not drawn),625,-0.8% (inactive),23.7% (inactive),81.6%,-31.8% (inactive),118%,-0.56 (inactive),1.4e-05 (inactive),0.00619 (inactive),-106% (inactive),-256% (inactive)
NC(=O)CN1C(=O)C(O)(CC(=O)c2ccccc2O)c2ccccc21 (stereo not drawn),641,-0.3% (inactive),-4.7% (inactive),122%,-65.3% (inactive),133%,-0.395 (inactive),-4.6e-05 (inactive),0.00547 (inactive),12.7% (inactive),38.5% (inactive)
